# From the supplement of paper PMC10849652
# About 8,800 targets were measured; listed, in parts, are those with a hit and a random draw of the rest. About 0.5% of all pairs of compound and target were hits. A number with no mark means an inactive call.
# Assays:
# Experiment in all cases: log2 fold change, soluble protein after heating vs DMSO (PISA); higher = thermal stabilisation; K562 lysate, 10 uM; active = over 0.2 and 3.5 SD of the protein, either way, in both replicates (recomputed)
# [1] = compound: C#Cc1cccc(Nc2ncnc3cc(OCCOC)c(OCCOC)cc23)c1 [erlotinib]
# Outline: (§1)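 K562 pellets were dounce-homogenised in PBS pH 7.4 with 1 mM MgCl2, and the crude extract at 1 mg/mL protein was treated with 10 μM compound for 30 min. Aliquots were heated for 3 min across 48°C-58°C, pooled, and brought to 0.5% NP-40 at 4°C; soluble protein was the supernatant after 21,000xg for 90 min. Soluble protein was quantified by TMTpro 16plex LC-MS/MS with channel sums equalised, and reported as log2 fold change in thermal stability against DMSO controls, with values from duplicates.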
# [2] = compound: C/C(=N\NC(=O)C1=CC(=CC=C1)S(=O)(=O)N2CCOCC2)/C3=C(C=CC(=C3)Cl)O
# Outline: as §1
# [3] = compound: C1=CC(=CC=C1C2=NC3=C(N2)C=C(C=C3)C(=O)N)OC4=CC=C(C=C4)Cl
# Outline: as §1
# [4] = compound: C1=CC2=C(C=CC(=C2)/C=C\3/C(=O)NC(=NCC4=CC=CS4)S3)N=C1
# Outline: as §1
# [5] = compound: C1=CC2=NC=CN=C2C=C1/C=C/3\C(=O)NC(=O)S3
# Outline: as §1
# [6] = compound: C1=CC=C(C=C1)C2=NC(=C(N2)C3=CC=NC=C3)C4=CC(=C(C=C4)Cl)O
# Outline: as §1
# [7] = compound: C1=CC=C2C(=C1)C3=NNC4=CC=CC(=C43)C2=O
# Outline: as §1
# [8] = compound: C1CCN(C1)C(=O)NC2=CC=CC(=C2)NC3=NC=C(C(=N3)NCCC4=CN=CN4)Br
# Outline: as §1
# [9] = compound: C1CN(CCC1(CC2=CC=C(C=C2)Cl)N)C3=NC=NC4=C3C=CN4
# Outline: as §1
# [10] = compound: C1COCCN1CCN2C3=CC=CC=C3N=C2NC(=O)C4=CC(=CC=C4)[N+](=O)[O-] [IRAK-1-4 Inhibitor I]
# Outline: as §1
# [11] = compound: C=CC(=O)N1CCC[C@@H](n2nc(-c3ccc(Oc4ccccc4)cc3)c3c(N)ncnc32)C1 [ibrutinib]
# Outline: as §1
# [12] = compound: CC(=O)c1cnc2ccc(-c3cc(Cl)c(O)c(Cl)c3)nc2c1N[C@H]1CC[C@H](CN(C)C)CC1
# Outline: as §1
# [13] = compound: CC(C)(C)Cn1c(N)nc2ccc(-c3[nH]c(C(C)(C)C)nc3-c3ccc(F)cc3)nc21 [ralimetinib]
# Outline: as §1
# [14] = compound: CC(C)(O)CC(=O)NCCn1ccc2ncnc(Nc3ccc(Oc4cccc(C(F)(F)F)c4)c(Cl)c3)c21
# Outline: as §1
# [15] = compound: CC(C)C1=C2N=C(C=C(N2N=C1)NCC3=CC=CC=C3)NCCCCCCN
# Outline: as §1
# [16] = compound: CC1=C(C(CC(=O)N1)C2=CC=C(C=C2)C(F)(F)F)C(=O)NC3=C(C=C4C(=C3)C=NN4)F
# Outline: as §1
# [17] = compound: CC1=C(C2=C(C=C1)C(=O)C3=CC=CC=C3N2CCCN)C
# Outline: as §1
# [18] = compound: CC1=C(C=C(C=C1)NC(=O)C2=CC(=CC=C2)C(C)(C)C#N)NC3=CC4=C(C=C3)N=CN(C4=O)C
# Outline: as §1
# [19] = compound: CC1=C(C=C(C=C1)NC(=O)C2=CC(=CC=C2)N(C)C)NC(=O)C3=CC=C(C=C3)O
# Outline: as §1
# [20] = compound: CC1=CC=C(C=C1)SC2=C3C=C(SC3=CN=C2)C(=O)N
# Outline: as §1
# Chain of UniProt Q9UPY3 (Q9UPY3 whole entry, looked up): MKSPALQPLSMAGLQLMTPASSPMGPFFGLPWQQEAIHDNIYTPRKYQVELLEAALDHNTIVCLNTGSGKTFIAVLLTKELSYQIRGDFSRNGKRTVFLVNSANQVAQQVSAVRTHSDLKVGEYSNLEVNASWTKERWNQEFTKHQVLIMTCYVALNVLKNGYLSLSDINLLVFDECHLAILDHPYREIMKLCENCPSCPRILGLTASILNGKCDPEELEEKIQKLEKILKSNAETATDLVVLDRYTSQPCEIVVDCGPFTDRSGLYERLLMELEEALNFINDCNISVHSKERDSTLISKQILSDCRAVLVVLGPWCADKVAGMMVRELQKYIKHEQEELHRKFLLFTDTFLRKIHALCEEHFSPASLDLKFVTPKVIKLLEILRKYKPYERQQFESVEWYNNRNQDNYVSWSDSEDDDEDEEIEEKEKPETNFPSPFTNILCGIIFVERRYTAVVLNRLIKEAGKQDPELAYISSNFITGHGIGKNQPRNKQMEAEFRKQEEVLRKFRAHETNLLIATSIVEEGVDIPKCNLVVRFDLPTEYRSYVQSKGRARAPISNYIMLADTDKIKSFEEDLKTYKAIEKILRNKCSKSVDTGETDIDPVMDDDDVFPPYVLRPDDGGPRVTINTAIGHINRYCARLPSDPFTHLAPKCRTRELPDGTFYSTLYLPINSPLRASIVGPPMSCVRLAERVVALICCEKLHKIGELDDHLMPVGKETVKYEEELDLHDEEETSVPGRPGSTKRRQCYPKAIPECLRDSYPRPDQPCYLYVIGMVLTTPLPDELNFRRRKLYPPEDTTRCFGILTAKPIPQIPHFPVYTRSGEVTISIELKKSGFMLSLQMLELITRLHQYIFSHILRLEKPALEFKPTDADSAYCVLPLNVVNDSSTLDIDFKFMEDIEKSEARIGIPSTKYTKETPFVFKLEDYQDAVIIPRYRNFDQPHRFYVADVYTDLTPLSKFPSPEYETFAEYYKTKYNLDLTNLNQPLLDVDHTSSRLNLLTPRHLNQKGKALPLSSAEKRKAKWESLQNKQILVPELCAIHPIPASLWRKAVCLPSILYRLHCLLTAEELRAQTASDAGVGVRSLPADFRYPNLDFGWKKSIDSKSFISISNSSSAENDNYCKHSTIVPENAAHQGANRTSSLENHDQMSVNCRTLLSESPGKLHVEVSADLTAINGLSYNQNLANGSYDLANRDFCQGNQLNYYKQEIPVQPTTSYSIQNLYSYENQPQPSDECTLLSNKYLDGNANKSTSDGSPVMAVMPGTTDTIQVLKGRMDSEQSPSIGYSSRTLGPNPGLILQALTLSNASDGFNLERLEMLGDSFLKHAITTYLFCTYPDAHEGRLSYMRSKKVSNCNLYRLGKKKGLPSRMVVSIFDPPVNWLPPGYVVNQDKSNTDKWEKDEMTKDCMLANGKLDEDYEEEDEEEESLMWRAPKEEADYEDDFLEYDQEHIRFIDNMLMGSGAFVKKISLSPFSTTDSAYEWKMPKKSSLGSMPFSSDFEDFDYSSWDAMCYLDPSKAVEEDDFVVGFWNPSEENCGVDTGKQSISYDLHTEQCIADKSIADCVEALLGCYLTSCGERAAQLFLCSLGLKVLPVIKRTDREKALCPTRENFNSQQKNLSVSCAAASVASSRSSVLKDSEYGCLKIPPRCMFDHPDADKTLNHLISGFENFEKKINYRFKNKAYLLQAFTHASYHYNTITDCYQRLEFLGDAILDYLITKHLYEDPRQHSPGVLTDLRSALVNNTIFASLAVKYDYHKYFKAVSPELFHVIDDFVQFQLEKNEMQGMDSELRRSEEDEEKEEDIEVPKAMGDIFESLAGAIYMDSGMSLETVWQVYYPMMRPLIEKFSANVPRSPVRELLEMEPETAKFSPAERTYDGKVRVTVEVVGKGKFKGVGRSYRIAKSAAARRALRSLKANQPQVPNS
# Chain of UniProt Q86Y56 (Q86Y56 whole entry, looked up): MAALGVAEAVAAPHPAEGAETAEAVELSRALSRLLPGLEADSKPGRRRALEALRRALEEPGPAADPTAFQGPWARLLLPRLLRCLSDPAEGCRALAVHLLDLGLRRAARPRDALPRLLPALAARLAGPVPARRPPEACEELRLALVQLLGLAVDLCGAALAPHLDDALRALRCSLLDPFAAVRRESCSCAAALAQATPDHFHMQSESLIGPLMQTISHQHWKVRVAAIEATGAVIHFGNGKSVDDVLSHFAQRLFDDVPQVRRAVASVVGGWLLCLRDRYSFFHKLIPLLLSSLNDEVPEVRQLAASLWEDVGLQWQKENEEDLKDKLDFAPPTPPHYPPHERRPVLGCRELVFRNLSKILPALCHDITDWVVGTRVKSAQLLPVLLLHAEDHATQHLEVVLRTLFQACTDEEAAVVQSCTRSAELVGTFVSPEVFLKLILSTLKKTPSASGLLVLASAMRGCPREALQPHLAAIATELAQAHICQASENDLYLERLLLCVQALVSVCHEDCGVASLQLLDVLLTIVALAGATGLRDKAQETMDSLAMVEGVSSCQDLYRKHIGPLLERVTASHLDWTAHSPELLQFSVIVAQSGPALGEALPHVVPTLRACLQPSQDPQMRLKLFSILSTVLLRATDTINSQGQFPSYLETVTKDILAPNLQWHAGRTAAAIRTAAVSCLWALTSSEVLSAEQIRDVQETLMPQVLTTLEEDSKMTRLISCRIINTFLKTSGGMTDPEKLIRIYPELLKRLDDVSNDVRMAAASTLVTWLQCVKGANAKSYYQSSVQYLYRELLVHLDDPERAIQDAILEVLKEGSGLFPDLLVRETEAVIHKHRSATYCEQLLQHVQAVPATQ
# Chain of UniProt O00148 (O00148 whole entry, looked up): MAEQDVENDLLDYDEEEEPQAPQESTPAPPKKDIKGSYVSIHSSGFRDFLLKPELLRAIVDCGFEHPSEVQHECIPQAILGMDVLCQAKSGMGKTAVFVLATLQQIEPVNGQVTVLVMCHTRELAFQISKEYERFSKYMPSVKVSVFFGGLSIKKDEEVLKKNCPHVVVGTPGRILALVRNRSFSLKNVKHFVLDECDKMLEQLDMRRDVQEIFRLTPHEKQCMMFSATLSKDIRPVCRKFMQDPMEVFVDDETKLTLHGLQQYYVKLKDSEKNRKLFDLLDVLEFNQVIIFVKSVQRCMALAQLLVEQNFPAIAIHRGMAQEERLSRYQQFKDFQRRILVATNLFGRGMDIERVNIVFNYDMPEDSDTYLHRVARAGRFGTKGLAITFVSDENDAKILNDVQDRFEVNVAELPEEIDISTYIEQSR
# Chain of UniProt Q96KP4 (Q96KP4 whole entry, looked up): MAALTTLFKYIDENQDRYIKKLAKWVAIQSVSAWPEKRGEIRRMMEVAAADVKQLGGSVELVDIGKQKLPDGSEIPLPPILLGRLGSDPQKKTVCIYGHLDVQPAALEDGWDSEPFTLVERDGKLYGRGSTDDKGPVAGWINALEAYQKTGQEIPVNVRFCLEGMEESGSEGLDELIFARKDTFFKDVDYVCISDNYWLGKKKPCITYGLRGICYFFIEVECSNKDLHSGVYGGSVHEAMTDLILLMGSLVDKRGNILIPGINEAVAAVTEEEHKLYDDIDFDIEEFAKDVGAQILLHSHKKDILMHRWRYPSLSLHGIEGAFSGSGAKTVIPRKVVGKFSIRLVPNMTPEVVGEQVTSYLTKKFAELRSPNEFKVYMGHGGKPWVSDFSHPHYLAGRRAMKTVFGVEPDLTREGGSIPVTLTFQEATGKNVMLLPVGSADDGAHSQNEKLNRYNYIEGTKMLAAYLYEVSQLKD
# Chain of UniProt P68400 (P68400 whole entry, looked up): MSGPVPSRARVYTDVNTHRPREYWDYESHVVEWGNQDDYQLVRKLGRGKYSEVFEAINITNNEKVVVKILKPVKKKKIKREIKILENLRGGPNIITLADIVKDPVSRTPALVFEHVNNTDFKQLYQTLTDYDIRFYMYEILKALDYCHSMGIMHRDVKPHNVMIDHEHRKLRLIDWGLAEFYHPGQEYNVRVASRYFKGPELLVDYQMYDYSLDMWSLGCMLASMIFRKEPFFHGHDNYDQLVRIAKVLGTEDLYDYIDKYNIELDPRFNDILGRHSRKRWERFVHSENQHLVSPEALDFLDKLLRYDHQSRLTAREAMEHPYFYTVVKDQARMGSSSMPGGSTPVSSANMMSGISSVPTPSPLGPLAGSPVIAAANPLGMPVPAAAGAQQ
# Chain of UniProt Q8NI60 (Q8NI60 whole entry, looked up): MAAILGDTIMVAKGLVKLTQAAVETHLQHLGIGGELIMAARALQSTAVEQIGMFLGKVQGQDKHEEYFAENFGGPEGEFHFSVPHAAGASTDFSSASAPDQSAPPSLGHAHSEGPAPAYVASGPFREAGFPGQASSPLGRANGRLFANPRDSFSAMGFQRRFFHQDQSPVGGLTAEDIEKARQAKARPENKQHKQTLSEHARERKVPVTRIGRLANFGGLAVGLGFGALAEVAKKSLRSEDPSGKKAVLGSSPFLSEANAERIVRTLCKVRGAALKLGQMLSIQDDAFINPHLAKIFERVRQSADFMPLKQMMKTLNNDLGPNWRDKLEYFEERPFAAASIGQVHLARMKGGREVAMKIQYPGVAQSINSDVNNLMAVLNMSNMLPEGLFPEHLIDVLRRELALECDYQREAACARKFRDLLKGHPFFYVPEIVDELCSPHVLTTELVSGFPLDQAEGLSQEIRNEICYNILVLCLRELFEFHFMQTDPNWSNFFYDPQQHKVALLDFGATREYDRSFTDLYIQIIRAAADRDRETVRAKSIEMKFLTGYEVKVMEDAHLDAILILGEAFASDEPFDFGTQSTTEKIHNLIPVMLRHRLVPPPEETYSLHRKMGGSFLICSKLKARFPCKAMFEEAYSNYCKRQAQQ
# Chain of UniProt Q9BY43 (Q9BY43 whole entry, looked up): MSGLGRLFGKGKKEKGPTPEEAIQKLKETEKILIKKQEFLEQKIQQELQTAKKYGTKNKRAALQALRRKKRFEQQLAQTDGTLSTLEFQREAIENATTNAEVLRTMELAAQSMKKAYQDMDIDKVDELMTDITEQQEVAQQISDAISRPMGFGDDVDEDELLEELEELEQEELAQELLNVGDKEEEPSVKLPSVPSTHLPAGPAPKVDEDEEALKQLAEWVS
Target,log2 fold change [1],log2 fold change [2],log2 fold change [3],log2 fold change [4],log2 fold change [5],log2 fold change [6],log2 fold change [7],log2 fold change [8],log2 fold change [9],log2 fold change [10],log2 fold change [11],log2 fold change [12],log2 fold change [13],log2 fold change [14],log2 fold change [15],log2 fold change [16],log2 fold change [17],log2 fold change [18],log2 fold change [19],log2 fold change [20]
DCTN1 (UniProt Q14203),0.007,-0.001,-0.001,-0.001,0.019,-0.001,-0.023,0,-0.003,-0.005,-0.005,0.01,0.013,-0.02,-0.006,0.001,0.011,-0.013,0.009,0.011
CPT1A (UniProt P50416),-0.029,-0.034,0.01,-0.001,-0.05,0.002,0.011,-0.036,0.024,-0.008,0.042,-0.021,-0.016,0.008,-0.026,-0.009,-0.041,-0.05,-0.008,0.017
COG5 isoform 2 (UniProt Q9UP83),0.073,0.016,-0.044,0.001,-0.004,0.019,0.031,0.019,0.043,-0.001,0.061,-0.036,0.074,-0.027,0.037,-0.005,0.04,-0.016,0.073,0.052
COMT (UniProt P21964),0.031,-0.03,-0.01,0.011,-0.029,0.001,0.043,-0.024,-0.033,0.019,0.01,0.019,0.01,0.016,0.009,-0.045,0.002,0.031,0.019,0.01
DICER1 (UniProt Q9UPY3),0.013,-0.088,-0.056,-0.023,-0.027,0.03,-0.025,-0.064,-0.042,-0.016,-0.011,0.037,0.019,-0.055,0.012,0.044,0.003,0.018,0.013,0
COQ8A (UniProt Q8NI60),0.154,0.014,-0.057,0.008,-0.083,0.029,0.105,-0.01,0.007,-0.034,-0.061,0.611 (active),0.143,0.115,-0.009,-0.139,-0.074,-0.04,0,-0.068
CNDP2 (UniProt Q96KP4),-0.016,0.004,0.02,-0.038,-0.009,-0.022,0.007,0.039,0.041,0.051,0.013,-0.027,0.024,-0.049,-0.011,-0.005,-0.02,0.023,0,-0.035
DOK1 (UniProt Q99704),-0.024,0.051,0.023,0.015,0.002,-0.041,-0.02,0.021,0.06,0.021,0.023,0.01,0.017,0.014,-0.029,0.137,0.018,0.017,0.014,-0.135
COG6 (UniProt Q9Y2V7),-0.059,0.153,-0.074,-0.07,-0.008,0.015,0.024,0.008,0.077,0.006,-0.003,0.005,0.016,-0.059,-0.028,-0.017,0.016,0.004,0.033,0.021
DNAJC1 (UniProt Q96KC8),-0.018,-0.011,-0.159,-0.053,0.032,-0.044,-0.039,-0.011,0.017,0.013,-0.018,0.018,-0.007,-0.048,-0.014,0.019,0.019,-0.009,0.032,0.011
CHMP4A isoform 2 (UniProt Q9BY43),-0.046,0.008,0.018,-0.01,-0.018,0.021,0.033,0.014,-0.007,-0.016,-0.002,0.011,0.03,-0.041,0.036,0.011,-0.02,0.036,-0.03,-0.007
CTPS1 (UniProt P17812),-0.002,0.011,-0.027,-0.009,0.005,-0.013,-0.011,-0.007,-0.007,-0.001,-0.045,0.01,-0.017,-0.015,-0.022,-0.012,0.024,0.004,0.017,0.02
CSNK2A1 (UniProt P68400),0.005,-0.111,-0.02,0.225,0.356 (active),0.017,0.219,0.112,-0.02,0,-0.041,0.468 (active),0.002,-0.028,-0.054,-0.039,0.158,-0.078,-0.01,0.002
DHRS1 (UniProt Q96LJ7),0.024,0.898 (active),-0.017,-0.008,-0.036,0.654 (active),0.05,-0.052,0.105,-0.051,-0.057,-0.037,0.01,0.089,0.058,0.024,-0.104,0.001,-0.035,-0.001
DNAAF5 (UniProt Q86Y56),-0.008,0.041,-0.062,-0.057,0.021,-0.016,-0.08,-0.003,0.007,-0.039,-0.043,0.032,0.074,-0.049,-0.043,-0.002,-0.005,-0.035,0.047,0.061
DDX39A (UniProt O00148),0.023,-0.095,-0.045,-0.001,-0.003,0.008,-0.026,-0.02,0.009,0.014,-0.005,0.062,-0.009,0.029,0.022,0,0.009,-0.032,-0.016,-0.004
